Screening results as filed in PubChem.
Shown is part of a subset that was picked to be rich in hits.
Tgondii IFNg – blocks Toxoplasma gondii growth in the presence of IFN-gamma. Toxoplasma gondii growth in IFN-gamma-treated host cells; active compounds read low. activity change, negative = inhibition, % (test concentration not listed). 3.8% of 69,000 active. AID 1259416; in the data active = activity change below about -70%, passing the limit was not always enough;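 also: host cells are HeLa cells infected with Toxoplasma gondii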
A number is an active result; - = inactive; ! = not active in a repeat.

SMILES	Tgondii IFNg
CNC(=O)CC1CC2(CCN(S(=O)(=O)c3cccs3)CC2)c2ccccc21 (stereo not given)	-
CC(=O)N[C@@H](C)C(=O)Nc1cc(C)ccc1NC(=O)c1ccccc1	-
Cc1oc(-c2ccc(Cl)cc2)nc1CN1CCCC(C(=O)NC2CCCCC2C)C1 (stereo not given)	-
O=C(NCC1CC1)[C@H]1C[C@@H]2CN(C(=O)Nc3ccccc3)C[C@H]1O2	-
Cc1ccc(CN2CCn3cc(CNC(=O)c4cccn4C)nc3C2)s1	-
CC(=O)c1cc(C(=O)NCCc2nc(-c3cccnc3)n[nH]2)cs1	-
Cc1ccc(S(=O)(=O)n2c(N)nc3ccccc32)cc1	-
CO[C@H]1CN(C)C(=O)c2cc(NC(=O)c3cccc(F)c3)ccc2OC[C@@H](C)N(C)C[C@H]1C	-
O=C(O)/C=C/c1ccc(-c2ccc(O)c(C34CC5CC(CC(C5)C3)C4)c2)cc1	-79
O=c1[nH]c2ccccc2c(O)c1-c1nc(-c2cccc(F)c2)no1	-
O=C(CCC1N=C2c3ccccc3N=C(SCc3cc(=O)n4cc(Cl)ccc4n3)N2C1=O)NCc1ccc2c(c1)OCO2 (stereo not given)	-
CNC(=O)c1cccc(NCC(=O)NCCc2ccc(OC)c(OC)c2)c1	-
c1nc(NN2CCCCC2)c2sccc2n1	-
COc1ccc(C2(C(=O)N3CCCC(N(C)C)CC3)CCCC2)cc1 (stereo not given)	-
NNC(=S)Nc1cc(C(F)(F)F)ccc1Cl	-
CC(C)C[C@H](NC(=O)[C@H](CCc1ccccc1)NC(=O)CN1CCOCC1)C(=O)N[C@@H](Cc1ccccc1)C(=O)N[C@@H](CC(C)C)C(=O)[C@@]1(C)CO1	-
COc1ccc(CNC(=O)Cn2c(=O)n(Cc3ccc(F)cc3)c(=O)c3ccccc32)cc1	-73
CC(C)c1nnc(NC(=O)COc2ccc3c(c2)OCO3)s1	-85
Cc1nc(-c2ccc(F)cc2)sc1CCNC(=O)c1ccccc1Cl	-72
O=C(Cn1c(=O)cc(C(=O)N2CCc3ccccc3C2)c2ccccc21)Nc1ccc(Cl)cc1	-
COC1COC2(CCN(C(=O)C3CC(F)(F)C3)CC2)C1 (stereo not given)	-
O=S(=O)(c1ccc(F)cc1)N1CCn2nnc(COc3cccnc3)c2C1	-
CCc1ccc(S(=O)(=O)N2CCc3nc(N4CCCC4)nc(C)c3CC2)cc1	-
CC(c1ccc(-c2ccc3c(c2)OCO3)cc1)N1CCOCC1 (stereo not given)	-
COc1ccc(S(=O)(=O)N(C)C[C@H]2Oc3c(NC(=O)c4nc5ccccc5s4)cccc3C(=O)N([C@H](C)CO)C[C@@H]2C)cc1	-
SMILES	Tgondii IFNg
Nc1cc(-c2ccc(CO)cc2)ccn1	-
Cn1c(C(=O)NCc2cccnc2)cc2cc(S(=O)(=O)N3CCCCC3)ccc21	-
CCc1[nH]c(=O)c(C(=O)N2CCCC2c2nc(C)c(CC)c(=O)[nH]2)cc1C (stereo not given)	-
CCC(=O)c1ccc(OCC(O)CN2CCN(c3ccccc3)CC2)cc1 (stereo not given)	-
Cc1ccc(C(=O)N2CCOCC2)cc1	-
CNC(=O)c1cc(Oc2ccc(NC(=O)Nc3ccc(Cl)c(C(F)(F)F)c3)cc2)ccn1	-80
COCc1nc(N(C)Cc2cnn(-c3ccc(F)cc3)c2)c2cnn(C)c2n1	-
CCCc1c(C)nc(N2CCN(Cc3ccccc3)CC2)[nH]c1=O	-
Cc1cc(C)nc(NC(=O)NCCCCCCNC(=O)Nc2cc(C)cc(C)n2)c1	-
NC(=O)c1cncc(/C=C/c2ccccc2)c1	-
CCOc1ccccc1C(=O)NCCc1sc(-c2ccc(Cl)cc2)nc1C	-106
Cc1nc(N2CCCC2)nc2c1CCN(c1ncc(F)cn1)CC2	-86
COc1ccc(NC(=O)N2CCC(c3nc(C(=O)N4CCCC4)c(C)o3)CC2)c(C)c1	-
Cc1nc(-c2ccccc2)nc2c1CCN(c1cnccn1)CC2	-
O=c1oc2ccccc2cc1-c1nn(-c2ccccc2)cc1CO	-
O=C(NCc1cccc(Cl)c1)c1ccc2c(c1)CCC(=O)N2Cc1ccccc1	-100
COc1cccc(CNC(=O)Nc2ccc(-c3nc(-c4ccccc4)co3)cc2)c1	-
O=C(O)CN1CCC(N2CCCC(O)C2)CC1 (stereo not given)	-
CCN(CC)CCCNC(=O)c1cc2cccc(OC)c2oc1=O	-
CCN1C[C@H](COC)[C@]2(CCN(C(=O)/C=C/c3cccs3)C2)C1	-
CCCN1C(=O)CCc2cc(NC(=O)c3ccc(F)c(Cl)c3)ccc21	-82
Cc1cc(C(=O)Nc2ccc3c(c2)C(=O)N(C)[C@H]2CC[C@H](CC(=O)NCc4ccc(-c5ccccc5)cc4)O[C@H]2CO3)no1	-
Cc1nc(NC(=O)C2CC3CCC2C[C@@]32NC(=O)c3ccccc3N2)sc1C (stereo not given in full)	-
COc1ccc(C(=O)NCCc2csc(-c3cccc(F)c3)n2)cc1	-
COc1ccc(CCN2C(=O)N(C)C(=O)C23CCN(C/C=C/c2ccccc2OC)CC3)cc1	-
SMILES	Tgondii IFNg
CCCN(CCC)S(=O)(=O)c1ccc(C(=O)ON=C2C3CC4CC(C3)CC2C4)cc1	-79
O=C(Nc1ccc(-c2nc(-c3ccccc3)co2)cc1)Nc1ccc2c(c1)OCO2	-
COc1ccc(NC(=O)c2c(O)c3cccnc3n(-c3ccc(F)cc3)c2=O)cc1	-
COc1ccc(-c2cnc(N(C)C)nc2C2CCN(C(=O)Cn3cccn3)CC2)cc1	-
CC(C)NC(=O)N1CCC[C@@]2(C(=O)N(C)C)CN(c3ccccn3)C[C@H]2C1	-
CCOc1ccc(-c2c(-c3ccccc3)ncn2Cc2cccnc2)cn1	-
O=C(CCC1C(=O)Nc2ccccc21)NCc1cc(Cl)c2c(c1)OCCCO2 (stereo not given)	-
CC1(C)CC(=O)c2cc(-c3ccccc3)n(CC(=O)O)c2C1	-
COc1ccc(S(=O)(=O)N2CCC3(CC2)Nc2cc(OC)ccc2-n2cccc23)cc1	-
O=C(Cc1cccc(F)c1)Nc1ccc(-c2nc(-c3ccccc3)co2)cc1	-
O=C(CCC1CCCC1)N1CCC2(CC1)Nc1ccc(Cl)cc1-n1cccc12	-
COc1ccc(-c2cc(=O)c3ccc(O)cc3o2)cc1	-
COc1cc2c(cc1OC)C(C)=NC1(CCCCC1)C2	-
CC(C)Oc1ccc(C(=O)NCCc2csc(-c3cccc(F)c3)n2)cc1	-
COc1cccc(-c2nc3c(s2)CN(S(=O)(=O)c2ccc(F)cc2)CC3)c1	-79
CSc1cc(-c2ccc(Cl)cc2)nc(-c2cccs2)c1	-
O=C(O)c1ccc2cc(-c3ccc(O)c(C45CC6CC(CC(C6)C4)C5)c3)ccc2c1	-74
CC(C(=O)N1CCCC1c1nc2ccccc2[nH]1)n1ncc2ccccc2c1=O (stereo not given)	-
CC(O)c1cccc(-c2cc(NC3CCNCC3)nc3[nH]ccc23)n1 (stereo not given)	-93
Cn1nc(CN2CCCCC2)c2c1CN(C(=O)c1cccc(C#N)c1)C2	-
CCc1cccc(NC(=O)CN2CCC3(CC2)N=C(c2ccccc2)C(=O)N3)c1	-
CN(C)C[C@H]1OC[C@H]2CCN(C(=O)N(C)C)C[C@H]21	-
COCCN1C(=O)CCc2cc(NC(=O)c3ccc4c(c3)OCO4)ccc21	-
COc1cc(-c2nc(Cn3ccn4nc(-c5ccc(C)c(C)c5)cc4c3=O)c(C)o2)cc(OC)c1OC	-
CN(Cc1nc2ccccc2[nH]1)C(=O)CCCCN1Cc2ccccc2C1=O	-
